# From the supplement of paper PMC10037445
# Over roughly 2,900 compounds, “NF-kB SEAP reporter activity, fold change vs agonist alone” has its median near 0.99; the highest 2% begin near 2.6. Only a selection was taken, and the highest values are over-represented in it overall.
# How the values were obtained:
# RAW-Dual [1] = test: NF-kB SEAP reporter activity, fold change vs agonist alone; higher = enhanced NF-kB activity
# Method in brief: (§1)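 Supernatant from RAW-Dual macrophages was read after 20 hours for IRF by QuantiLuc luminescence and for NF-κB by QuantiBlue absorbance at 620 nm. The cells (50,000 cells/well in DMEM, 384-well plates, 37 °C, 5% CO2) had received 50 nL of library stock by pin tool and, 1 h later, a PRR agonist. Reporter activity is expressed relative to agonist-alone wells as fold change, and wells were flagged cytotoxic if IncuCyte confluency was under 70% of agonist controls in both mask sets.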
# RAW-Dual [2] = test: NF-kB SEAP reporter activity, fold change vs agonist alone; cytotoxicity flag (confluency mask): not cytotoxic; higher = enhanced NF-kB activity
# Method in brief: as §1
# RAW-Dual [3] = test: NF-kB SEAP reporter activity, fold change vs agonist alone; cytotoxicity flag (confluency mask): cytotoxic (confluency <70% of control); higher = enhanced NF-kB activity
# Method in brief: as §1
# [4] = agonist: ODN 1826 (TLR9) 0.5 ug/mL
# [5] = agonist: Pam2CSK4 (TLR2/6) 0.1 ug/mL
# [6] = agonist: Pam3CSK4 (TLR2/1) 0.1 ug/mL
# [7] = library stock concentration (final ~1000-fold dilution): 10 mM, cytotoxicity flag (confluency mask): cytotoxic (confluency <70% of control), agonist: Imiquimod (TLR7) […]
# [8] = library stock concentration (final ~1000-fold dilution): 10 mM, cytotoxicity flag (confluency mask): cytotoxic (confluency <70% of control), agonist: MPLA (TLR4) […]
# [9] = library stock concentration (final ~1000-fold dilution): 10 mM, cytotoxicity flag (confluency mask): not cytotoxic, agonist: Imiquimod (TLR7) […]
# [10] = library stock concentration (final ~1000-fold dilution): 10 mM, cytotoxicity flag (confluency mask): not cytotoxic, agonist: MPLA (TLR4) […]
smiles,measurement,setting,value
CC(=O)N1CCCC1C(=O)NC(Cc1c[nH]cn1)C(=O)NC(CO)C(=O)NC(CS)C(=O)NC(CC(N)=O)C(N)=O (stereo not given),NF-kB SEAP reporter activity,"RAW-Dual [1]; library stock concentration (final ~1000-fold dilution): 10 mM water, cytotoxicity flag (confluency mask): not cytotoxic, agonist: Imiquimod (TLR7) […]",0.979
same,NF-kB SEAP reporter activity,"RAW-Dual [1]; library stock concentration (final ~1000-fold dilution): 10 mM water, cytotoxicity flag (confluency mask): not cytotoxic, agonist: MPLA (TLR4) […]",1.06
CC(=O)N1CCCC1C(=O)NC(Cc1c[nH]cn1)C(=O)NC(CO)C(=O)NC(CS)C(=O)NC(CC(N)=O)C(N)=O (stereo not given) (library stock concentration (final ~1000-fold dilution): 10 mM water),NF-kB SEAP reporter activity,RAW-Dual [2]; agonist: LPS (TLR4) 0.1 ug/mL,1.15
same,NF-kB SEAP reporter activity,RAW-Dual [2]; [4],1.22
same,NF-kB SEAP reporter activity,RAW-Dual [2]; [5],1.19
same,NF-kB SEAP reporter activity,RAW-Dual [2]; [6],1.02
CC(C)COc1ccc(CNC(=O)N(Cc2ccc(F)cc2)C2CCN(C)CC2)cc1.CC(C)COc1ccc(CNC(=O)N(Cc2ccc(F)cc2)C2CCN(C)CC2)cc1.O=C(O)C(O)C(O)C(=O)O,NF-kB SEAP reporter activity,RAW-Dual [1]; [7],0.496
same,NF-kB SEAP reporter activity,RAW-Dual [1]; [8],1.23
CC(C)COc1ccc(CNC(=O)N(Cc2ccc(F)cc2)C2CCN(C)CC2)cc1.CC(C)COc1ccc(CNC(=O)N(Cc2ccc(F)cc2)C2CCN(C)CC2)cc1.O=C(O)C(O)C(O)C(=O)O (library stock concentration (final ~1000-fold dilution): 10 mM),NF-kB SEAP reporter activity,RAW-Dual [3]; agonist: LPS (TLR4) 0.1 ug/mL,0.205
same,NF-kB SEAP reporter activity,RAW-Dual [3]; [4],0.239
same,NF-kB SEAP reporter activity,RAW-Dual [3]; [5],0.0981
same,NF-kB SEAP reporter activity,RAW-Dual [3]; [6],0.143
CCNC1=NC2C(OC(CO)C(O)C2O)S1 (stereo not given),NF-kB SEAP reporter activity,RAW-Dual [1]; [9],1
same,NF-kB SEAP reporter activity,RAW-Dual [1]; [10],1.17
CCNC1=NC2C(OC(CO)C(O)C2O)S1 (stereo not given) (library stock concentration (final ~1000-fold dilution): 10 mM),NF-kB SEAP reporter activity,RAW-Dual [2]; agonist: LPS (TLR4) 0.1 ug/mL,1.15
same,NF-kB SEAP reporter activity,RAW-Dual [2]; [4],1.17
same,NF-kB SEAP reporter activity,RAW-Dual [2]; [5],1.04
same,NF-kB SEAP reporter activity,RAW-Dual [2]; [6],1.5
CC/C(=C(\c1ccc(O)cc1)c1ccc(OCCNC)cc1)c1ccccc1.Cl (library stock concentration (final ~1000-fold dilution): 10 mM),NF-kB SEAP reporter activity,RAW-Dual [3]; agonist: LPS (TLR4) 0.1 ug/mL,0.354
same,NF-kB SEAP reporter activity,RAW-Dual [3]; [4],0.211
same,NF-kB SEAP reporter activity,RAW-Dual [3]; [5],0.157
same,NF-kB SEAP reporter activity,RAW-Dual [3]; [6],0.135
CC/C(=C(\c1ccc(O)cc1)c1ccc(OCCNC)cc1)c1ccccc1.Cl,NF-kB SEAP reporter activity,RAW-Dual [1]; [7],0.387
same,NF-kB SEAP reporter activity,RAW-Dual [1]; [8],0.632
O=C(c1ccc(Oc2ccccc2)cc1Cl)c1c[nH]c2ncnc(NC3CCC(CO)OC3)c12 (stereo not given),NF-kB SEAP reporter activity,RAW-Dual [1]; [7],0.133
same,NF-kB SEAP reporter activity,RAW-Dual [1]; [8],0.252
O=C(c1ccc(Oc2ccccc2)cc1Cl)c1c[nH]c2ncnc(NC3CCC(CO)OC3)c12 (stereo not given) (library stock concentration (final ~1000-fold dilution): 10 mM),NF-kB SEAP reporter activity,RAW-Dual [3]; agonist: LPS (TLR4) 0.1 ug/mL,0.431
same,NF-kB SEAP reporter activity,RAW-Dual [3]; [4],0.161
same,NF-kB SEAP reporter activity,RAW-Dual [3]; [5],0.293
same,NF-kB SEAP reporter activity,RAW-Dual [3]; [6],0.129
Cc1cc(N2CC(C)NC(C)C2)ncc1-c1ccc(-c2nc3c(ccn3C)c(=O)[nH]2)cc1 (stereo not given) (library stock concentration (final ~1000-fold dilution): 10 mM),NF-kB SEAP reporter activity,RAW-Dual [2]; agonist: LPS (TLR4) 0.1 ug/mL,2.18
same,NF-kB SEAP reporter activity,RAW-Dual [2]; [4],0.278
same,NF-kB SEAP reporter activity,RAW-Dual [2]; [5],1.38
same,NF-kB SEAP reporter activity,RAW-Dual [2]; [6],1.63
Cc1cc(N2CC(C)NC(C)C2)ncc1-c1ccc(-c2nc3c(ccn3C)c(=O)[nH]2)cc1 (stereo not given),NF-kB SEAP reporter activity,RAW-Dual [1]; [9],1.14
same,NF-kB SEAP reporter activity,RAW-Dual [1]; [10],2.01
Nc1ccc(-c2ccc3ncc4ccc(=O)n(-c5cccc(C(F)(F)F)c5)c4c3c2)cn1 (library stock concentration (final ~1000-fold dilution): 10 mM),NF-kB SEAP reporter activity,RAW-Dual [3]; agonist: LPS (TLR4) 0.1 ug/mL,5.68
same,NF-kB SEAP reporter activity,RAW-Dual [3]; [4],2.16
same,NF-kB SEAP reporter activity,RAW-Dual [3]; [5],1.77
same,NF-kB SEAP reporter activity,RAW-Dual [3]; [6],3.14
CCC(=O)N1CCN(c2ccc(-n3c(=O)ccc4cnc5ccc(-c6cnc7ccccc7c6)cc5c43)cc2C(F)(F)F)CC1,NF-kB SEAP reporter activity,"RAW-Dual [1]; library stock concentration (final ~1000-fold dilution): 2 mM, cytotoxicity flag (confluency mask): not cytotoxic, agonist: Imiquimod (TLR7) […]",0.44
same,NF-kB SEAP reporter activity,"RAW-Dual [1]; library stock concentration (final ~1000-fold dilution): 2 mM, cytotoxicity flag (confluency mask): not cytotoxic, agonist: MPLA (TLR4) […]",1.51
CCC(=O)N1CCN(c2ccc(-n3c(=O)ccc4cnc5ccc(-c6cnc7ccccc7c6)cc5c43)cc2C(F)(F)F)CC1 (library stock concentration (final ~1000-fold dilution): 2 mM),NF-kB SEAP reporter activity,RAW-Dual [2]; agonist: LPS (TLR4) 0.1 ug/mL,1.55
same,NF-kB SEAP reporter activity,RAW-Dual [2]; [4],1.02
same,NF-kB SEAP reporter activity,RAW-Dual [2]; [5],0.421
same,NF-kB SEAP reporter activity,RAW-Dual [2]; [6],0.629
COc1ccc(-c2ccc3ncc4c(c3c2)n(-c2ccc(N3CCNCC3)c(C(F)(F)F)c2)c(=O)n4C)cn1.O=C(O)/C=C\C(=O)O,NF-kB SEAP reporter activity,RAW-Dual [1]; [7],0.273
same,NF-kB SEAP reporter activity,RAW-Dual [1]; [8],0.298
Nc1ccc(-c2ccc3ncc4ccc(=O)n(-c5cccc(C(F)(F)F)c5)c4c3c2)cn1,NF-kB SEAP reporter activity,RAW-Dual [1]; [7],2.12
same,NF-kB SEAP reporter activity,RAW-Dual [1]; [8],2.7
